dFosB activator – activators of mouse delta FosB homodimer; P13346; purified delta FosB, TAMRA-CDK5 oligo fluorescence polarization; percent of positive-control signal above neutral wells; actives 0.99% (n = 340,000); activation, % at 25 µM;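 active = mean activation above about 17%, with every replicate also reaching it, limit read from the data, passing the limit was not always enough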
CDK5 p35 inh – inhibitors of human CDK5/p35 kinase; Q00535+Q15078; Recombinant CDK5/p35, ADP-Glo luminescence, 60 min; inhibition, % at 10 µM; actives 0.01% (n = 330,000);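 active = highest replicate inhibition of at least 50% and at least 75% of replicates reaching 50%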;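 also: plate controls were DMSO neutral control for no effect and GW8510 at 10 µM for full effect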
Target sequence (Q00535 whole entry, looked up): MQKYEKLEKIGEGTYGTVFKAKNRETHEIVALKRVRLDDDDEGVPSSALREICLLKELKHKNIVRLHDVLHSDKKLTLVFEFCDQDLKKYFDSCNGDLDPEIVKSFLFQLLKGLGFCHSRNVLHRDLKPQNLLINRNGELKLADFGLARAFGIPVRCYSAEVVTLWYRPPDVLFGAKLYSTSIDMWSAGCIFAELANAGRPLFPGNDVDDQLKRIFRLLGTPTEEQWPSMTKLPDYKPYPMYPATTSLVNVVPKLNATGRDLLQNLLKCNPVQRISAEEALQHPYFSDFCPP
Target sequence (Q15078 whole entry, looked up): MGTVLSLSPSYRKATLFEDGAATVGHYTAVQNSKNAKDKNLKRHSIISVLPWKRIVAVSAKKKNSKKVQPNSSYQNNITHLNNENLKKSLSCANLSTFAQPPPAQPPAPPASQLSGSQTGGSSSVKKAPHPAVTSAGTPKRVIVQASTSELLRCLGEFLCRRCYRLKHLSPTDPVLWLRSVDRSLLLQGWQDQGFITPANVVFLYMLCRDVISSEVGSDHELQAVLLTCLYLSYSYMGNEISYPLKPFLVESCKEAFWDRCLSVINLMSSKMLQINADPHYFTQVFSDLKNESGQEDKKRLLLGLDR
Rtt109 HAT inh – blocks Candida albicans Rtt109/Vps75 acetyltransferase activity; Q5AAJ8; purified Rtt109/Vps75, ThioGlo CoA-SH fluorescence, 4 h; inhibition, % at 34.9 µM; actives 0.16% (n = 330,000);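 active = inhibition of at least 50% in every replicate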
esBAF inh – SWI/SNF esBAF complex inhibition | mouse ES cells, Bmi1-luciferase knock-in reporter, 24 h; 100% = twice the neutral-well signal | reporter increase, % at 12.5 µM | actives 2% (n = 350,000) | AID 602393; in the data active = activation above about 40%;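 also: 0% = median of the plate's neutral control wells and 100% = double that signal; a rise in the Bmi1 reporter signal indicates esBAF inhibition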
DYRK1A inh – blocks rat Dyrk1A kinase activity | ADP-Glo luminescence, NFATc1 peptide | actives 0.43% (n = 310,000) | Q63470 | inhibition, % at 12.5 µM; in the data active = inhibition above about 50%;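 also: plate controls were vehicle with enzyme for no effect and no enzyme for full effect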
SMARCA2 act – SMARCA2 function activation, primary screen; MG213 cells, MMTV-luciferase reporter, dexamethasone, overnight; activation, % at 9.1 µM; actives 1% (n = 370,000); AID 652017; in the data active = activation above about 7.8%;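 also: 0% = vehicle wells and 100% = reference activator wells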
Active calls of the source: *; ? = inconclusive; nt = not tested or not shown; ! = repeats disagree. Only some compounds are listed: those with a hit (about 3.2% of all), similar ones and a draw of the others.

SMILES	dFosB activator	CDK5 p35 inh	Rtt109 HAT inh	esBAF inh	DYRK1A inh	SMARCA2 act
CCCCSc1nc2c([nH]1)c(=S)n(C)c(=O)n2C	1	0	5	nt	nt	4
O=C(Nc1ccc(N2CCCC2=O)cc1)c1cccc(F)c1	-1	-1	-1	nt	-3	5
O=C(Nc1ccc2c(c1)CCC2)c1cc(F)cc(F)c1	-7	-1	-1	47*	-3	3
O=C(NCC(=O)N1CCCCC1)c1ccc2ccccc2c1	0	0	52*	nt	13	3
C[C@@H]1CN([C@@H](C)CO)C(=O)c2cccc(NC(=O)Nc3ccc(C(F)(F)F)cc3)c2O[C@@H]1CN(C)C	nt	nt	nt	-1	nt	nt
CCOC(=O)c1ccc2[nH]c3c(c2c1)CCCC3O (stereo unspecified)	-7	-3	22	nt	3	0
COc1cccc(S(=O)(=O)Nc2ccc3c(c2)OC[C@@H](C)N(Cc2ccccc2F)C[C@@H](C)[C@@H](OC)CN(C)C3=O)c1	nt	nt	nt	-1	nt	nt
O=C(Nc1ccc(Cl)c(Cl)c1)c1ccc(Cn2cc(Cl)cn2)cc1	-5	2	-3	69*	2	2
O=C(COc1ccccc1)Nc1nc2c(s1)CCCC2	1	-1	2	58*	15	3
COc1cc(NC(=O)c2cc3sccc3n2C)cc(OC)c1	-7	1	-7	42*	0	4
O=C1CC(c2ccc3c(c2)OCCO3)Oc2ccccc21 (stereo unspecified)	-5	0	2	84*	1	4
Cc1ccccc1Nc1c(-c2ccc(N3CCOCC3)cc2)nc2cnccn12	-9	-2	5	56*	-5	3
C[C@H]1CN([C@@H](C)CO)C(=O)c2cc(NS(=O)(=O)c3cccs3)ccc2O[C@H]1CN(C)C(=O)Nc1ccc2c(c1)OCO2	nt	nt	nt	2	nt	nt
O=C1CN(C(=O)OCc2ccccc2)c2ccccc2N1	-1	0	1	50*	6	6
COC(=O)c1cc(/C=C/c2ccccc2)[nH]n1	-7	-1	7	61*	2	7
O=C(Nc1ccc(F)cc1)c1ccc2c(=O)n3c(nc2c1)CCCCC3	-15	2	4	57*	22	-1
Nc1nc(CSc2ccccn2)nc(Nc2ccccc2)n1	2	-1	3	52*	4	-1
NC(=O)C1CCN(c2nc(-c3cccnc3)cs2)CC1	33*	0	-3	-13	-2	1
Cc1ccc(C2=NN3C(C(=O)c4ccccc4)Oc4ccccc4C3C2)cc1 (stereo unspecified)	-5	-1	-2	68*	1	3
OCc1cccc(-c2csc(C(O)c3ccccc3)n2)c1 (stereo unspecified)	nt	nt	nt	41*	nt	0
O=C(N[C@@H]1CC[C@H](CCNC(=O)c2ccccc2F)O[C@H]1CO)c1ccc2c(c1)OCO2	nt	nt	nt	-6	nt	nt
O=S(=O)(Nc1ccccc1)c1ccc(-c2cnc(C3CC3)o2)cc1	-19	-1	-4	-1	-6	-3
Cc1ccccc1-c1ccc(C(=O)Nc2cccc(F)c2)o1	5	2	-8	45*	0	5
Cc1cc(O)c(-c2cc(C(=O)Nc3cccnc3)[nH]n2)cc1C	16	0	4	56	-5	6
CC(C)(C)c1cc(C(=O)NCc2cc(F)cc3c2OCOC3)n(Cc2ccccc2)n1	-14	-3	3	50*	nt	1
SMILES	dFosB activator	CDK5 p35 inh	Rtt109 HAT inh	esBAF inh	DYRK1A inh	SMARCA2 act
Cc1cc(C(=O)N2CCC(CO)(Cc3cccc(C(F)(F)F)c3)CC2)n[nH]1	-3	0	2	-2	-2	-2
CN1/C(=C\C(=O)CSc2nnc(N)s2)C(C)(C)c2ccccc21	-1	0	nt	17	9	-1
CCN(CC)CCNc1ccnc2cc(Cl)ccc12	9	4	-4	1	5	1
CN(C)c1cccc(C(=O)NN2C(=O)NC3(CCCCC3)C2=O)c1	5	-1	5	43*	-5	3
CCCNC(=O)c1cccc(Br)c1	7	-1	8	nt	-5	-2
CC(=O)c1ccc(NC(=O)CSc2nccn2CCc2ccccc2)cc1	-7	1	1	78*	4	0
COCC(=O)Nc1ccc2c(c1)C(=O)N(C)C[C@@H](OC)[C@@H](C)CN(Cc1ccccc1F)[C@H](C)CO2	nt	nt	nt	-7	nt	nt
CN(C)S(=O)(=O)Oc1cccc(C(=O)Nc2cccc(Cl)c2)c1	1	1	-10	44*	-2	-2
CCCc1ccc2oc(C(=O)N3CCC[C@H]3CO)c(C)c2c1	-3	0	3	57*	-1	2
COc1ccc(/C=C2\SC(=S)N(CCCC(=O)NNC(=O)c3ccccc3O)C2=O)cc1	45*	1	2	-83	-4	-5
C[C@@H]1CN([C@H](C)CO)C(=O)c2cccc(NC(=O)Nc3ccc(F)cc3)c2O[C@H]1CN(C)Cc1ccc2c(c1)OCO2	nt	nt	nt	2	nt	nt
CC(C)N(Cc1nccn1C)C(=O)c1cc(COc2ccc(F)cc2Cl)on1	-6	1	-10	7	1	-1
Cc1cccc(NC(=O)c2ccccc2Br)n1	1	0	7	37	10	3
CC[n+]1c(/C=C/C=C/N(C(C)=O)c2ccccc2)sc2ccccc21	43*	3	11	5	20	2
COc1ccccc1NC(=O)N[C@H]1CC[C@H](CCn2cc(-c3ccccc3OC)nn2)O[C@@H]1CO	nt	nt	nt	2	nt	nt
COc1ccc(-c2cn3c(C)c(C(=O)Nc4cccc(C)n4)sc3n2)cc1	-7	0	-2	55*	-1	3
CO[C@H]1CN(C)C(=O)c2ccc(NC(=O)C3CC3)cc2OC[C@H](C)N(C(=O)Cc2ccccn2)C[C@@H]1C	nt	nt	nt	0	nt	nt
COc1cccc(OCc2cc(C(=O)N(C)Cc3nccn3C)no2)c1	-1	-1	8	69*	-4	6
C[C@H](CO)N1C[C@H](C)[C@H](CN(C)Cc2ccc(C(=O)O)cc2)Oc2ccc(NC(=O)NC3CCCCC3)cc2CC1=O	nt	nt	nt	3	nt	nt
C[C@H]1CN([C@@H](C)CO)C(=O)c2cc(C#CCC3CCCC3)cnc2O[C@@H]1CN(C)S(=O)(=O)c1cccs1	nt	nt	nt	3	nt	nt
Cc1cc([N+](=O)[O-])ccc1NC(=O)c1cc2ccccc2o1	-2	1	0	?	0	2
CCn1c(C)nc2cc(C(=O)N/N=C/c3ccc(O)cc3)ccc21	-7	0	-9	nt	-3	-2
COc1cc(Br)cc(/C=C/c2ccc3cccc(O)c3n2)c1OC	-10	-1	-1	9	-2	0
